Some test systems named below: HCT-15 colon; HT29 colon; SNB-75 CNS; SNB-19 CNS; U251 CNS; PC-3 prostate; SK-MEL-5 melanoma; UACC-62 melanoma; LOX IMVI melanoma; SK-MEL-28 melanoma; SK-MEL-2 melanoma; EKVX NSCLC; SN12C renal; UO-31 renal; TK-10 renal; ACHN renal; CAKI-1 renal; A498 renal; CCRF-CEM leukemia; MOLT-4 leukemia.
Common to all, as to experiment: NCI-60 one-dose screen, 48 h (100 = growth as untreated, 0 = no growth, -100 = all killed)
Conditions in all cases: 10 µM unless noted

About 83,000 compounds went through this panel and 20% of them were active in at least one assay; those are over-represented in the sample as a whole.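 48-hour exposure, single concentration, 96-well plates; percent growth endpoint where 0 means no net growth. Active: below 10.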 Values without a mark were called inactive. Calls of active or inactive are those of the source.

Results on 8 compounds are retold here after PubChem BioAssay (NCI).

With `CC(=O)Nc1ccccc1-c1nc2ccccc2s1`, the growth in the assay with HCT-15 colon is 96.7%; with HT29 colon, 105%; in the assay on SNB-75 CNS it was 69.8%; in the assay on SNB-19 CNS, 94.6%; in the assay on U251 CNS, 108%; in the assay on PC-3 prostate it was 102%. The growth with SK-MEL-5 melanoma is 99%; with UACC-62 melanoma, 94.3%; in the assay with LOX IMVI melanoma, 97.3%; in the assay on SK-MEL-28 melanoma, 112%; with SK-MEL-2 melanoma it was 104%; in the assay with EKVX NSCLC, 96.1%. The growth with SN12C renal was 92.5%; in the assay with UO-31 renal, 89.1%; in the assay with TK-10 renal, 97.7%; in the assay on ACHN renal it was 102%; with CAKI-1 renal, 95.4%; in the assay with A498 renal, 84.4%. In addition, the growth was 98.4% in the assay on CCRF-CEM leukemia and 104% with MOLT-4 leukemia.

As to `Brc1ccc2[nH]cc(-c3nn4cc(-c5nccs5)nc4s3)c2c1`, the growth with HCT-15 colon was 10.2%; with HT29 colon, 40.9%; in the assay with SNB-75 CNS, -1.58% (active); with SNB-19 CNS, 61.1%; with U251 CNS, 61.3%; with PC-3 prostate, 9.64% (active). Moreover, the growth was 73.1% in the assay with SK-MEL-5 melanoma; 79.3% with UACC-62 melanoma; 8.86% (active) in the assay with LOX IMVI melanoma; 49.6% with SK-MEL-28 melanoma; 81.4% in the assay with SK-MEL-2 melanoma; 64.9% with EKVX NSCLC. Further, the growth in the assay with SN12C renal is 71.1%; in the assay with UO-31 renal it was -48.1% (active); with TK-10 renal, 98.3%; with ACHN renal, 3.16% (active); with CAKI-1 renal, -36.8% (active); in the assay on A498 renal, 47.5%. The results for the growth with CCRF-CEM leukemia and in the assay on MOLT-4 leukemia were 17.1% and 16.5%, respectively.

Regarding `CN1CCN(CCCCCC(=O)Nc2nc(-c3cccc(NS(=O)(=O)c4cccc5c(N(C)C)cccc45)c3)cs2)CC1`, the growth was 23.1% in the assay with HCT-15 colon; 15.8% with HT29 colon; 76.7% with SNB-75 CNS; 83.7% with SNB-19 CNS; 65% in the assay on U251 CNS; 67.4% in the assay on PC-3 prostate. The growth with SK-MEL-5 melanoma was 71%; with UACC-62 melanoma, 83.2%; in the assay with LOX IMVI melanoma it was -84.8% (active); in the assay with SK-MEL-28 melanoma, -61.1% (active); with SK-MEL-2 melanoma it was 102%; in the assay on EKVX NSCLC it was 74.7%. In addition, the growth in the assay on SN12C renal was 70.6%; with UO-31 renal, 75.1%; in the assay on TK-10 renal, 119%; with ACHN renal, 88.4%; in the assay with CAKI-1 renal, 74.3%; in the assay on A498 renal, 88.6%. Besides, the values for the growth in the assay with CCRF-CEM leukemia and in the assay with MOLT-4 leukemia were 59.8% and 39.5%, respectively.

Turning to `Cc1ccc(NC(=O)/C=C/c2ccc(OCCCOc3ccc4c(C)cc(=O)oc4c3)cc2)cc1`, the growth was 85.5% with HCT-15 colon; 71.3% in the assay on HT29 colon; -6.2% (active) in the assay with SNB-75 CNS; 38.2% in the assay with SNB-19 CNS; 71.6% in the assay with U251 CNS; 74.5% in the assay with PC-3 prostate. In addition, the growth in the assay with SK-MEL-5 melanoma was 76.9%; with UACC-62 melanoma it was 93%; with LOX IMVI melanoma, 68.8%; with SK-MEL-28 melanoma it was 59.9%; with SK-MEL-2 melanoma, 58%; in the assay on EKVX NSCLC it was 83.1%. In addition, the growth in the assay on SN12C renal was 73.3%; in the assay with UO-31 renal, 39.6%; in the assay with TK-10 renal it was 91.5%; in the assay with ACHN renal, 17.7%; in the assay on CAKI-1 renal, 51%; in the assay on A498 renal, 45.2%. Besides, the figures for the growth with CCRF-CEM leukemia and with MOLT-4 leukemia were 99.1% and 103%, respectively.

Consider `CC1(C)CC[C@]2(C(=O)O)CC[C@]3(C)C(=CC[C@@H]4[C@@]5(C)CC[C@H](NOCCCN)C(C)(C)[C@@H]5CC[C@]43C)[C@@H]2C1`, for which the growth with HCT-15 colon is 64.8%; in the assay on HT29 colon, 74%; in the assay on SNB-75 CNS it was 97%; with SNB-19 CNS, 93.2%; with U251 CNS, 69%; with PC-3 prostate, 65.3%. The growth in the assay on SK-MEL-5 melanoma was 61.2%; in the assay with UACC-62 melanoma, 71.4%; in the assay with LOX IMVI melanoma, 32.4%; in the assay on SK-MEL-28 melanoma, 87.4%; in the assay on SK-MEL-2 melanoma, 93.3%; in the assay on EKVX NSCLC, 83.9%. Further, the growth with SN12C renal is 83.5%; in the assay with UO-31 renal, 71.4%; in the assay on TK-10 renal it was 122%; with ACHN renal it was 97.8%; with CAKI-1 renal it was 93.7%; in the assay with A498 renal, 110%. In addition, the growth in the assay with CCRF-CEM leukemia is 66.4%; in the assay with MOLT-4 leukemia, 75.3%.

On to `O=C(/C=C/c1ccc(F)cc1)Nc1cccc2cccnc12`, for which the growth was 75.4% in the assay with HCT-15 colon; 105% in the assay with HT29 colon; 106% in the assay with SNB-75 CNS; 109% in the assay with SNB-19 CNS; 102% in the assay on U251 CNS; 98.5% with PC-3 prostate. The growth in the assay on SK-MEL-5 melanoma was 98.7%; in the assay on UACC-62 melanoma, 91.8%; with LOX IMVI melanoma, 121%; in the assay with SK-MEL-28 melanoma, 109%; in the assay with SK-MEL-2 melanoma, 107%; in the assay with EKVX NSCLC, 91.4%. Also, the growth was 101% in the assay on SN12C renal; 84.1% with UO-31 renal; 147% with TK-10 renal; 105% in the assay with ACHN renal; 91.4% in the assay with CAKI-1 renal; 114% with A498 renal. In addition, the growth in the assay with CCRF-CEM leukemia and in the assay on MOLT-4 leukemia was 105% in each case.

`CCOC(=O)C(=O)Nc1ccc2c(ccn2C(=O)c2cccc(F)c2)c1`: the growth in the assay on HCT-15 colon is 95.8%; in the assay with HT29 colon, 101%; in the assay with SNB-75 CNS, 74.3%; in the assay on SNB-19 CNS it was 91.6%; in the assay with U251 CNS, 105%; in the assay with PC-3 prostate it was 99.6%. Also, the growth in the assay with SK-MEL-5 melanoma was 96.3%; in the assay with UACC-62 melanoma it was 93.5%; in the assay with LOX IMVI melanoma, 96.3%; with SK-MEL-28 melanoma it was 99.1%; in the assay with SK-MEL-2 melanoma, 99.8%; in the assay on EKVX NSCLC it was 82.8%. Also, the growth in the assay on SN12C renal was 101%; with UO-31 renal, 88.2%; in the assay on TK-10 renal it was 97.6%; in the assay with ACHN renal, 80.2%; in the assay on CAKI-1 renal it was 92.7%; in the assay with A498 renal, 84.2%. Moreover, the growth in the assay with CCRF-CEM leukemia is 2.8% (active); in the assay with MOLT-4 leukemia, 107%.

Turning to `CSc1ccc(C(=NNS(=O)(=O)c2ccc(C)cc2)c2ccc(Cl)cc2)cc1`, the growth was 101% with HCT-15 colon; 99.8% in the assay on HT29 colon; 85.4% with SNB-75 CNS; 105% in the assay on SNB-19 CNS; 103% with U251 CNS; 86.4% in the assay on PC-3 prostate. Moreover, the growth in the assay with SK-MEL-5 melanoma is 99.3%; with UACC-62 melanoma, 90.1%; with LOX IMVI melanoma it was 106%; in the assay on SK-MEL-28 melanoma, 102%; in the assay on SK-MEL-2 melanoma, 95.9%; in the assay on EKVX NSCLC, 98.2%. Further, the growth in the assay with SN12C renal was 92.7%; in the assay on UO-31 renal, 81.8%; with TK-10 renal, 104%; in the assay with ACHN renal it was 105%; in the assay on CAKI-1 renal it was 86.2%; in the assay on A498 renal, 96.5%. Moreover, the growth in the assay with CCRF-CEM leukemia was 97.7%; with MOLT-4 leukemia it was 98.6%.
